Assay outcomes (PubChem)
D3 antag: D3 dopamine receptor (human) antagonism; P35462; D3R cells, DiscoveRx beta-arrestin luminescence, antagonist mode; stronger effect = lower value; max response, negative = inhibition, %; actives 2.5% (n = 360,000); in the data active = max response below about -50%; inconclusive = no clear call, values can overlap the other calls; note: % is set by controls: 0 for no effect and ±100 for the full control effect
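Cells plated overnight at 1500 cells/well, then exposed to library compounds with dopamine controls for 90 minutes at 37 degrees C. DiscoveRx reagent added for 30–60 minutes at room temperature; luminescence read, quantitative HTS format.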
B2AR arrestin: agonists driving beta-arrestin recruitment to human beta2-adrenergic receptor | actives 0.02% (n = 330,000) | P07550 | Potency, µM (series often up to 46.1 µM), inactives show at the top dose activation, hits mostly activators | beta-arrestin recruitment to beta2AR, cell-based reporter | AID 492947; active = well fitted activation curve with a large enough effect; inconclusive = small, poorly fitted or top-dose-only effect;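 note: potency is the fitted concentration of half-maximal effect; 0% = DMSO controls and full agonism = EC100 isoproterenol or metaproterenol; nearly all actives have a fitted effect of over 65% in size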
D3 ag: agonists of human D3 dopamine receptor; max activation, %; P35462; actives 0.58% (n = 410,000); D3R DiscoveRx beta-arrestin cells, luminescence, 90 min; in the data active = max activation above about 30%; note: 0% is about no effect
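Cells at 1500/well, incubated overnight, then treated with pinned compounds (dopamine as control) for 90 min at 37 degrees C. DiscoveRx reagent added for 30 - 60 minutes at room temperature; luminescence read.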
TSHR antagonist: blocks TSH signaling through the human TSH receptor; P16473; TSHR-expressing cells, TSH-stimulated cAMP HTRF, 2 h; stronger effect = lower value; AID 504810; activity change, negative = inhibition, % at 11.5 µM; actives 0.2% (n = 330,000);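 active = activity change below a set negative limit, meaning inhibition stronger than a set level, cut at about -70% in these data; inconclusive = activity change between two set negative limits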; note: % is set by controls: 0 for no effect and ±100 for the full control effect
Target sequence (P16473 whole entry, looked up): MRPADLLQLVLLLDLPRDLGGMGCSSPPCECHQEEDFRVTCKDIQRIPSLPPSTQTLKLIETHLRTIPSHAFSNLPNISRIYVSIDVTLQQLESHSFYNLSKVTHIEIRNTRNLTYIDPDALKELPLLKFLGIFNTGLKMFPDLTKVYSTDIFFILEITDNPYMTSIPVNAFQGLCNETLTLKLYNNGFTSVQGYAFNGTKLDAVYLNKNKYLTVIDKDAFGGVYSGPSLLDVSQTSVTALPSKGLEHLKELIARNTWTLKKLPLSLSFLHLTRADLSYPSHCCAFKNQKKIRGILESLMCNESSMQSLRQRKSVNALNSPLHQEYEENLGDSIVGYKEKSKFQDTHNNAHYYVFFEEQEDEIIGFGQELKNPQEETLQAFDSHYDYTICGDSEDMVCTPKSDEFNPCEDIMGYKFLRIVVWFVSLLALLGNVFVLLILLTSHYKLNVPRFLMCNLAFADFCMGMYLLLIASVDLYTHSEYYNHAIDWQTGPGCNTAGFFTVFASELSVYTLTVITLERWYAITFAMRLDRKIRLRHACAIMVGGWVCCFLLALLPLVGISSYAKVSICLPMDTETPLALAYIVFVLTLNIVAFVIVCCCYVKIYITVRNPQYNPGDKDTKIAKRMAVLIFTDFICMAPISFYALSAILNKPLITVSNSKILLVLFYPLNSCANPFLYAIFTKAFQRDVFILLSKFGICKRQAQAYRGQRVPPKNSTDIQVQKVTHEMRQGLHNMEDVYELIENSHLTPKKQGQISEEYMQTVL
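Cell-based HTRF cAMP assay; TSHR cells + compound, TSH EC80 (4nM final), 2 h, 37 deg C. Lysis with anti-cAMP cryptate and cAMP-d2, 30 min RT, read 665/620 nm.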
Starred values were filed as active, the others as inactive. An excerpt weighted towards active compounds, which were near 2.9% of everything screened.

`O=C(CCN1CCN(C/C=C/c2ccccc2)CC1)Nc1ccccc1` gave D3 antag -58*, B2AR arrestin 0%, D3 ag 4 and TSHR antagonist 10.
Screening CC1(C)CC(=O)C=C(c2ccc(Oc3ccccc3)cc2)C1 returned D3 antag -65*, B2AR arrestin 0%, D3 ag -6 and TSHR antagonist -29.
For Cc1ccc(C)c(N2CCN(S(=O)(=O)c3ccc4c(c3)CC(C)N4C(=O)C3CC3)CC2)c1 (centres undefined) the results were D3 antag -2, B2AR arrestin 0%, D3 ag -3 and TSHR antagonist -77*.
For CC1CCN(CC(O)COC2CCC(C(C)(C)C)CC2)CC1 (centres undefined) the results were D3 antag -56*, B2AR arrestin 0%, D3 ag -16 and TSHR antagonist 4.
`CC(C)(C)C1CCC(OCC(O)CN2CCCC2)CC1` (centres undefined) gave D3 antag 3, B2AR arrestin 0%, D3 ag -9 and TSHR antagonist 29.
`COc1cccc(C(=O)n2nc(-c3ccco3)nc2NCc2cccs2)c1` gave D3 ag 9.
For Cc1ccc(C)c(CNC(=O)c2cnc3sc(N4CCCC4)nn3c2=O)c1 the results were D3 ag 5.
Screening CCCCCCCN1N=C(C)C(C(=O)c2ccccc2)C1=O (centres undefined) returned D3 antag -25, B2AR arrestin -1%, D3 ag 4 and TSHR antagonist -11.
For CC1(c2nnc(-c3ccccc3)o2)CC(c2ccc(F)cc2)=NO1 (centres undefined) the results were D3 antag 0, B2AR arrestin 0%, D3 ag 17 and TSHR antagonist 4.
Screening O=[N+]([O-])c1ccc(/C=N/Nc2ccc3ccccc3c2)o1 returned D3 antag -89*, B2AR arrestin 0%, D3 ag -19 and TSHR antagonist -19.
Screening CS(=O)(=O)c1cc([N+](=O)[O-])c(Sc2nc3ccccc3[nH]2)c([N+](=O)[O-])c1 returned D3 antag -51*, B2AR arrestin 0%, D3 ag -24 and TSHR antagonist 12.
Screening CCc1ccc2c(c1)c(N=NC1=NC(=O)CS1)c(O)n2CC returned D3 antag -88*, B2AR arrestin 0%, D3 ag -23 and TSHR antagonist 5.
For O=C(c1cccs1)N1CCN(CCCc2ccccc2)CC1 the results were D3 antag -65*, B2AR arrestin 0%, D3 ag -6 and TSHR antagonist 4.
`CN(C)S(=O)(=O)c1ccc(NC(=O)CN2CCN(c3ccccn3)CC2)cc1` gave D3 antag 11, B2AR arrestin 1%, D3 ag 66* and TSHR antagonist -1.
Cc1ccc(S(=O)(=O)/N=C2/NC(=O)/C(=C\c3cc(Br)cc(Br)c3O)S2)cc1 was read as D3 antag -53*, B2AR arrestin 0%, D3 ag -6 and TSHR antagonist -100*.
Screening COc1ccc(NS(=O)(=O)c2cccc(C(=O)NN=Cc3ccc(OC)cc3OC)c2)cc1 returned D3 antag -30, B2AR arrestin -1%, D3 ag -8 and TSHR antagonist 4.
`CCCN1CCN(CCCNC(=O)Cn2c(-c3cccs3)cc3cc(Cl)ccc32)CC1` gave D3 ag -11.
For CCNC(=S)Nc1cc(OCC)c(NC(=O)c2ccco2)cc1OCC the results were D3 antag 17, B2AR arrestin 0%, D3 ag 3 and TSHR antagonist 15.
Screening O=C(COc1ccc(/C=N/NC(=O)c2ccccc2O)cc1)Nc1ccc([N+](=O)[O-])cc1 returned D3 antag 10, B2AR arrestin 0%, D3 ag 41* and TSHR antagonist -6.
`CC(C)c1ccc(NC(=O)C2CCCN(S(=O)(=O)c3ccc4[nH]c(=O)ccc4c3)C2)cc1` (centres undefined) gave D3 ag 8.
`O=C(O)C1CCN(S(=O)(=O)c2cccc3cccnc23)CC1` gave D3 antag 4, B2AR arrestin 0%, D3 ag 7 and TSHR antagonist 7.
COc1ccc(-n2ncc(Cl)c(Cl)c2=O)cc1 was read as D3 antag -74*, B2AR arrestin 0%, D3 ag -7 and TSHR antagonist -22.
